Experiment [1] can be described thus: qHTS assay to identify small molecule agonists of the hypoxia (HIF-1) signaling pathway - cell viability counter screen (AID 1224844; calls by dose curve; further: nearly all actives have a fitted effect of over 50% in size; further: potency means the concentration at half of the fitted maximal effect). The procedure, abridged: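 HRE-bla ME-180 cells in medium with 0.5% dialyzed FBS were preincubated 5 hrs at 37C, exposed to compounds for 17 hrs, then viability was read as CellTiter-Glo luminescence after 30 min at room temperature, in the reporter wells.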
(Quantitative high-throughput screening tests each substance at several concentrations.)

A short description of experiment [2]: qHTS assay to identify small molecule agonists of H2AX (AID 1224845; active means well fitted activation curve with a large enough effect in the signal ratio in the repeat runs, not every such curve was filed as active; the % refers to the signal ratio). In a few lines:
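Phospho-H2AX Ser139 measured by HTRF (ex 320 nm; em 665 and 620 nm) after 24 hr antibody incubation. Compounds, 15 concentrations, 0.76% DMSO, were applied to CHO-K1 cells for 3hr at 37C before lysis.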

Experiment [3] is described as follows: qHTS assay to identify small molecule agonists of H2AX - cell viability counter screen (AID 1224847; calls by dose curve; further: top concentration of the series differs between compounds; nearly all actives have a fitted effect of over 30% in size). The procedure, abridged: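 Viability of CHO-K1 (wild type) cells after 3 hr compound exposure was measured by CellTiter-Glo luminescence.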
Experiment [4] can be described thus: qHTS RealTime-Glo MT Cell Viability Assay in HepG2 cells - 24 hour (AID 1224867). Further: nearly all actives have a fitted effect of over 50% in size. In a few lines: (§1)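 Cell number in HepG2 cultures estimated from NanoLuc luminescence generated by metabolic reduction of a prosubstrate by living cells. The homogeneous, nonlytic format allowed repeated reads at 0, 8, 16, 24, 32 and 40 h of compound exposure.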
The nature of experiment [5]: qHTS RealTime-Glo MT Cell Viability Assay in HEK293 cells - 32 hour (AID 1224868). Further: top concentration of the series differs between compounds; nearly all actives have a fitted effect of over 50% in size. The procedure, abridged: (§2)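 Homogeneous bioluminescent viability format in HEK293 cells (600 cells/well). Following 5 h at 37 C/5% CO2, 23 nL compound was pintooled; the signal was measured repeatedly during 40 h incubation.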
A short description of experiment [6]: A CellTox Green Cytotoxicity Assay to monitor cytotoxicity in HEK293 cells - 0 hour (AID 1224869). Further: nearly all actives have a fitted effect of over 50% in size. The procedure, abridged:
(§3)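 HEK293 cells premixed with CellTox Green dye were seeded at 600 cells/well and left 5 h at 37 C/5% CO2 before pin transfer of 23 nL compound in DMSO. Fluorescence from dye bound to dead-cell DNA was read during 40 h treatment.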

The nature of experiment [7]: qHTS RealTime-Glo MT Cell Viability Assay in HepG2 cells - 40 hour (AID 1224870). Further: nearly all actives have a fitted effect of over 50% in size. In a few lines:
(§4)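 Real-time viability: cells seeded at 600 per well together with NanoLuc and cell-permeant prosubstrate, compounds added after 5 h incubation. Luminescence tracked at 0, 8, 16, 24, 32 and 40 h of exposure.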

Experiment [8] can be described thus: A CellTox Green Cytotoxicity Assay to monitor cytotoxicity in HEK293 cells - 40 hour (AID 1224871). Further: nearly all actives have a fitted effect of over 45% in size. Further: potency means the concentration at half of the fitted maximal effect. The procedure, abridged: as §3
Experiment [9] can be described thus: qHTS RealTime-Glo MT Cell Viability Assay in HepG2 cells - 8 hour (AID 1224873). Further: nearly all actives have a fitted effect of over 55% in size. The procedure, abridged: as §4
Experiment [10] can be described thus: qHTS RealTime-Glo MT Cell Viability Assay in HEK293 cells - 40 hour (AID 1224874). Further: nearly all actives have a fitted effect of over 50% in size. The following applies: RealTime-Glo luminescence; max response: active compounds read low. The procedure, abridged:
(§5)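 HEK293 cells mixed with RealTime-Glo reagents (NanoLuc plus cell-permeant prosubstrate) at 600 cells/well, preincubated 5 h at 37 C/5% CO2, then given 23 nL compound in DMSO. Nonlytic luminescence from viable cells was read at 0, 8, 16, 24, 32 and 40 h.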

Experiment [11] can be described thus: A CellTox Green Cytotoxicity Assay to monitor cytotoxicity in HEK293 cells - 24 hour (AID 1224875). Further: nearly all actives have a fitted effect of over 45% in size. The procedure, abridged: as §3
Experiment [12] is described as follows: A CellTox Green Cytotoxicity Assay to monitor cytotoxicity in HepG2 cells - 16 hour (AID 1224876). Further: nearly all actives have a fitted effect of over 45% in size. Further: potency means the concentration at half of the fitted maximal effect. In a few lines:
(§6)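 HepG2 cells were seeded together with the CellTox Green dye at 600 cells/well, left 5 h at 37 C/5% CO2, then given compounds in DMSO. Fluorescence from dye bound to dead-cell DNA was read repeatedly over 40 h of treatment at 37 C.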

The nature of experiment [13]: qHTS RealTime-Glo MT Cell Viability Assay in HepG2 cells - 32 hour (AID 1224877). Further: nearly all actives have a fitted effect of over 55% in size. The procedure, abridged: as §1
Experiment [14] in a line: A CellTox Green Cytotoxicity Assay to monitor cytotoxicity in HepG2 cells - 24 hour (AID 1224878). Further: nearly all actives have a fitted effect of over 45% in size. Further: potency means the concentration at half of the fitted maximal effect. The procedure, abridged: as §6
The nature of experiment [15]: A CellTox Green Cytotoxicity Assay to monitor cytotoxicity in HepG2 cells - 40 hour (AID 1224879). Further: nearly all actives have a fitted effect of over 40% in size. In a few lines:
as §6

Experiment [16] is described as follows: qHTS RealTime-Glo MT Cell Viability Assay in HEK293 cells - 0 hour (AID 1224880). The procedure, abridged:
as §5

Experiment [17] in a line: qHTS assay to identify small molecule agonists of the hypoxia (HIF-1) signaling pathway (AID 1224846; active means well fitted activation curve with a large enough effect in the signal ratio in the repeat runs, not every such curve was filed as active; the % refers to the signal ratio). In a few lines: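 HRE-bla ME-180 cells (beta-lactamase reporter under hypoxia response element) were plated at 2,000 cells/well in medium with 0.5% dialyzed FBS, rested 5 hrs, then given compounds in DMSO for 17 hrs at 37C, 5% CO2. Reporter induction was read with CCF4-AM FRET substrate.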

Experiment [18] is described as follows: qHTS assay to identify small molecule antagonists of the estrogen related receptor (ERR) signaling pathway from Tox21 library (AID 1224848). Further: nearly all actives have a fitted effect of over 50% in size. The procedure, abridged:
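Reading was by luminescence 30 min after ONE-Glo addition. Before that, ERR cells at 2,000 per well had rested 6 h at 37 C/5% CO2 and then received pin-tooled compounds in DMSO for 18 h at 37 C.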

Experiment [19] can be described thus: qHTS assay to identify small molecule agonists of the estrogen related receptor (ERR) signaling pathway from Tox21 library (AID 1224849; calls by dose curve; further: nearly all actives have a fitted effect of over 15% in size). Particulars: ERR reporter cell line, ONE-Glo luciferase, 18 h; at 92.4 µM (top of the series) unless noted. The procedure, abridged:
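ERR reporter cell line (NTP) seeded, rested 6 h at 37 C/5% CO2, then pinned with Tox21 compounds in DMSO. After 18 h at 37 C, ONE-Glo luciferase luminescence was read following 30 min at room temperature.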

Experiment [20] in a line: qHTS RealTime-Glo MT Cell Viability Assay in HEK293 cells - 16 hour (AID 1224872). The procedure, abridged:
as §2

The results in this text go back to PubChem BioAssay (Tox21).

Unmarked numbers belong to inactive results. Records with an inconclusive call do not appear. Active and inactive are the calls of the source. Unless noted, the call rests on the fitted dose curve; in most records, active means well fitted curve in the direction sought with a large enough effect in the repeat runs; inconclusive means weak or mixed curves; inactive means no such curve, though single readings can be large; an effect the other way counts as inactive or inconclusive.
On the % scale 0 is the no-effect control and ±100 the full control effect.

In the case of `NCCCOCCOCCOCCCN`, in [1], the Potency is 15.5 µM (active). Besides, the Potency entry in [2], in experiment [3], in experiment [4], in [5], in experiment [6] and in [7] was “inactive” in each case. The Potency result in experiment [8], in experiment [9], in experiment [11], in [12], in experiment [13] and in [14] was “inactive” in each case. Further, the Potency entry in [15] and in [16] was “inactive” each time. In addition, the max response in experiment [10] was -18%.

Consider `O=C(c1ccc(O)cc1)c1ccc(O)cc1`, for which the Potency entry in experiment [1], in [18], in [4], in [5], in [6] and in experiment [7] was “inactive” in each case. For the same molecule, the Potency result in [8], in experiment [20], in [9], in experiment [11], in experiment [12] and in experiment [13] was “inactive” in each case. Moreover, the Potency entry in experiment [14], in experiment [15] and in experiment [16] was “inactive” in each case. Besides, the result in [17] was inactive. The activity change, positive = activation in [19] is 37.5% (active). Further, the max response in experiment [10] is -22.8%.

Consider `CC(C(=O)O)c1ccc(-c2ccccc2)c(F)c1` (configuration not stated), for which the Potency entry in experiment [1], in [2], in experiment [4], in experiment [5], in experiment [6] and in experiment [7] was “inactive” throughout. For the same molecule, the Potency result in experiment [8], in experiment [20], in experiment [9], in experiment [11], in experiment [13] and in experiment [16] was “inactive” throughout. Also, in experiment [10], the max response was -0.192%. Besides, the Potency in experiment [12] was 49 µM (active); in experiment [14] it was 54.9 µM (active).

For the molecule `CCCCCCCCCCCCCCCBr`, the Potency result in experiment [1], in experiment [3], in experiment [4], in [6], in [7] and in [8] was “inactive” in each case. Further, the Potency result in experiment [20], in [9], in experiment [11], in experiment [12], in [13] and in [14] was “inactive” throughout. Besides, the Potency result in experiment [15] and in [16] was “inactive” throughout. In addition, in experiment [17], the call was inactive. Further, the max response in experiment [10] is -1.7%.

Regarding `O=[N+]([O-])c1cc[n+]([O-])cc1`, the Potency entry in experiment [1], in experiment [3], in experiment [6], in experiment [8], in [20] and in [9] was “inactive” throughout. The Potency entry in experiment [11], in experiment [12], in experiment [14], in experiment [15] and in [16] was “inactive” in each case. Further, in experiment [17], the call was inactive. In addition, in experiment [10], the max response was -21.4%.

For `CC(C)(C)c1ccc(OCC2CO2)cc1` (configuration not stated), the Potency result in experiment [1], in experiment [18], in experiment [4], in [6], in experiment [7] and in experiment [20] was “inactive” each time. The Potency entry in [9], in experiment [12], in experiment [13], in experiment [14] and in experiment [15] was “inactive” throughout. Besides, the outcome in experiment [17] was inactive. In [19], the activity change, positive = activation was 3.37%. The Potency in experiment [8] is 50 µM (active). Moreover, the max response in experiment [10] is -5.37%.

In the case of `O=C(C(=O)c1ccc(Br)cc1)c1ccc(Br)cc1`, the activity change, negative = cytotoxicity was -11.6% [at 15.8 µM] in experiment [1]; 0.693% [at 31.6 µM] in experiment [3]; -0.799% [at 15.8 µM] in experiment [4]; 5.77% [at 15.8 µM] in experiment [20]; -3.2% [at 15.8 µM] in [16]. The activation in experiment [17] was -1.03% [at 15.8 µM]. In experiment [18], the activity, negative = inhibition was -0.511% [at 19 µM]. Besides, in experiment [19], the activity change, positive = activation is 0.063% [at 19 µM]. The activity change, negative = cytotoxic in experiment [5] was 3.98% [at 15.8 µM]; in [7] it was 6.88% [at 15.8 µM]; in experiment [13], 2.16% [at 15.8 µM]. Besides, the cytotoxicity in experiment [6] is 1.99% [at 15.8 µM]; in experiment [14], -10% [at 15.8 µM]. In addition, the cytotoxicity increase in experiment [8] is 0.336% [at 15.8 µM]; in [12], -6.44% [at 15.8 µM]; in experiment [15] it was -10.2% [at 15.8 µM]. Further, in [9], the viability change, negative = cytotoxic was -3.19% [at 15.8 µM]. Besides, the max response in experiment [10] is 0.201%. Also, in experiment [11], the activity change is -0.496% [at 15.8 µM, active compounds read high].
